This note sets out measurements from PubChem BioAssay AID540308 (The Scripps Research Institute Molecular Screening Center, 2011).

The campaign covered roughly 360,000 compounds. About 3,500 (0.97%) were called active. Only a selection was taken, and actives are over-represented in it overall. A number with no mark means an inactive call.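 How the source made its calls: active means activation above a per-plate cutoff, the mean activation of sample wells on that plate plus 3 SD (cut at about 8% in these data); inactive means the rest.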

Chain of Melanocortin receptor 4 (Homo sapiens) (P32245 whole entry, looked up): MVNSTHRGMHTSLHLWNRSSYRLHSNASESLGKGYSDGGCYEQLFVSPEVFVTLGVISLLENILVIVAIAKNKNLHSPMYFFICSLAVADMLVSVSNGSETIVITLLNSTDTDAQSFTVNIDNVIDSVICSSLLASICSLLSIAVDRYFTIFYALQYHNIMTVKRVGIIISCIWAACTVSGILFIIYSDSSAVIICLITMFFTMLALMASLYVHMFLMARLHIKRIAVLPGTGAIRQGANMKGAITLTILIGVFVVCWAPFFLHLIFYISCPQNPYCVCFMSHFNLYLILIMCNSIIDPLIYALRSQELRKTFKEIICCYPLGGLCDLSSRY

This experiment addresses Melanocortin receptor 4 (Homo sapiens) (UniProt P32245). Briefly: MC4R agonists recruiting beta-arrestin, primary screen, cell-based, luminescence, agonist arm of biased-ligand search (AID 540308). The note with it: U2OS MC4R beta-arrestin complementation, at 8.9 µM, stronger effect = higher value, percent of melanotan II response, DMSO zero.
Consider `CC1(C)CN(Cc2cccnc2)C(=O)[C@H]1CC(=O)Nc1ccc(Br)cc1`, for which the activation is -2.67%.

For `Cc1cc(NC(=O)CSCC(=O)NC(C)c2ccccc2)no1` (centres undefined), the activation was 3.59%.

In the case of `CCCOc1ccc(/C=N/NC(=O)C2CC2)c(OCCC)c1`, the activation is 0.66%.

As to `Cc1ccc(/C=C(\C#N)C(=O)Nc2cccc3ncccc23)o1`, the activation was 0.31%.

Take `O=C(c1cc(C2CCCCN2S(=O)(=O)c2ccccc2)on1)N1CCOCC1` (centres undefined): the activation was 0.01%.

`CC(C)CNC(=O)C1(C)CCCN1C(=O)CSc1ccccc1` (centres undefined): the activation is -1.48%.

As for `CC(C)NC(=O)CCCn1c(=S)[nH]c2cc3c(cc2c1=O)OCO3`, the activation was -1.77%.

In the case of `CC(CNc1ccc([N+](=O)[O-])cc1)NC(=O)c1ccccc1Br` (centres undefined), the activation is 0.96%.

With `CC1(C(=O)O)CCN1C(=O)/C=C/c1ccccc1` (centres undefined), the activation is 0.27%.

Consider `O=C(c1cn(-c2ccccc2)nc1-c1cccnc1)N1CCN(S(=O)(=O)c2ccccc2F)CC1`, for which the activation is -2.08%.

Turning to `CCN(CC)CCN(C(=O)c1ccc2c(c1)CCCC2)c1nc2c(OC)cccc2s1`, the activation is 5.13%.

Turning to `CCc1ccc2c(c1)cc(CN(C(=S)Nc1ccccc1Cl)C1CC1)c1nnnn12`, the activation is 12.6% (active).

As for `CC(=O)c1ccc(Nc2nc(C(N)c3ccccc3)cs2)cc1` (centres undefined), the activation is 1.43%.

Regarding `CC(C)c1ccc2c(c1)c(SC(C)(C)C)c(CC(C)(C)C(=O)O)n2Cc1ccc(Cl)cc1`, the activation is 15.9% (active).

Turning to `O=C(c1cc(-c2ccc(O)cc2)on1)N1CCOCC1`, the activation was -1.26%.

Turning to `O=C(Nc1sc2c(c1-c1nc3ccccc3[nH]1)CCCC2)C1CC1`, the activation is 14.1% (active).

`CCOC(=O)C1(Cc2cccc(OC)c2)CCCN(C(=O)CCSC)C1` (centres undefined): the activation was -1.03%.

On to `N#CC(=C1SC=CS1)c1nc(-c2ccccc2)cs1`, for which the activation was 30.3% (active).

As for `CCCCCNC(=O)c1cccnc1SCC(=O)Nc1ccccc1OC`, the activation was -0.84%.

For `COc1ccc(C(=O)OCC(=O)N2CC(=O)Nc3ccccc32)cc1Br`, the activation was 0.65%.

`COc1ccc(Cc2nnc(NC(=O)c3ccc(OC)cc3OC)s2)cc1`: the activation was 16.6% (active).

`COc1ccc(NC(=O)c2sc(=O)n(Cc3ccc(S(=O)(=O)N(C)C)cc3)c2C)cc1`: the activation was -1.44%.

`CC1(C(=O)NCc2ccc3c(c2)OCO3)CCN1C(=O)Cc1cccc2ccccc12` (centres undefined): the activation was -2.21%.

In the case of `CC1(C(=O)NS(=O)(=O)c2cccs2)CCN1C(=O)Cc1ccc(-c2ccccc2)cc1` (centres undefined), the activation was 1.02%.

In the case of `CCNC(=O)C1(C)CCN(C(=O)c2ccccc2)C1` (centres undefined), the activation was 1.33%.

Regarding `COc1ccc(CC(N)c2csc(NC(=O)Cc3ccccc3)n2)cc1` (centres undefined), the activation was -0.85%.

`CC(Oc1ccc(Br)cc1)C(=O)NCC(c1ccco1)N1CCCCC1` (centres undefined): the activation is 0.14%.

As for `Brc1ccc(-c2csc(N/N=C/c3cccnc3)n2)cc1`, the activation is 11.6% (active).

`COc1ccc(/C=C/C(=O)c2c(O)cc(OC)cc2OC)cc1`: the activation is -0.69%.

Take `O=C(COc1ccc(S(=O)(=O)N2CCCC2)cc1[N+](=O)[O-])N1CCCCC1`: the activation was -1.25%.

As to `CCNC(=O)C1(C)CCCN(C(=O)c2ccc3ccccc3n2)C1` (centres undefined), the activation is -0.3%.

With `Cc1nn(-c2ccccc2)c(NC(=O)c2cccs2)c(-c2ccc(Cl)cc2)c1=O`, the activation is -1.07%.

On to `CCOC(=O)c1ccc(NC(=O)c2nc[nH]c2C(=O)NCc2ccccc2)cc1`, for which the activation was 8.44% (active).

Regarding `Cc1ccc(-n2c(C)cc(/C=C(\C#N)C(=O)NCC3CCCO3)c2C)cc1` (centres undefined), the activation was -2.19%.

Consider `COc1cc(SC)ccc1C(=O)Nc1nc(C)cs1`, for which the activation is -0.94%.

In the case of `O=C(NC1CC1)c1cccc(Br)c1`, the activation is -2.46%.

For `COc1cc(C2C3=C(CCCC3=O)OC3=C2C(=O)CCC3)ccc1OCC(=O)Nc1ccccc1`, the activation is -1.3%.

With `O=C(Nc1cccn(Cc2ccccc2Cl)c1=O)NC1CCCCC1`, the activation is -3.02%.

As to `CCOCCC(=O)Nc1ccc2c(c1)c(=O)n(C)n2-c1ccc2ccccc2c1`, the activation is -1.1%.

Turning to `O=C(Nc1ncc2c(n1)CC(c1ccco1)CC2=O)c1ccc(Cl)cc1` (centres undefined), the activation is -1.23%.

Regarding `COc1ccc(NC(=O)C2(C)Cc3c(-c4cccc(NC(C)=O)c4)ccnc3O2)cc1OC` (centres undefined), the activation was -2.08%.

In the case of `COc1ccc(OCc2cc(C(=O)NCC3(C)COC3)no2)c(Cl)c1`, the activation is -0.53%.

As to `Cc1ccc(-n2nc(C)c(/C=N/NC(=O)c3cccs3)c2Cl)cc1`, the activation was 20.9% (active).

On to `CSc1ccccc1OCc1cc(C(=O)N2C[C@H]3CC[C@H]2C3)no1`, for which the activation was -3.22%.

For the compound `CCC(=O)c1ccc(OCC(=O)Nc2ccc(N3CCCCC3)cc2)cc1`, the activation is 3.06%.

For the compound `CC1(C(=O)NCc2cccc3ccccc23)CCN1Cc1ccc(-c2ccccc2)o1` (centres undefined), the activation is -1.17%.

`CC(=O)Nc1ccc(NC(=O)c2sc3nc4c(c(-c5ccc(C)cc5)c3c2N)CCC4)cc1`: the activation was 11.7% (active).

As to `COc1ccc(C)c(Cn2c(-c3nonc3N)nc3ccccc32)c1`, the activation is 12.1% (active).

`O=C(CSc1nc2ccccc2c(=O)[nH]1)Nc1nc(-c2ccc(Br)cc2)cs1`: the activation is 0.03%.

Take `COCCNc1ncnc2c1ncn2[C@H]1CN(Cc2ccc(OC)cc2)C[C@@H](CO)O1`: the activation was 0%.

`CCOC(=O)c1c(NC(=S)SC)sc(C(=O)N2CCc3ccccc3C2)c1C`: the activation is -0.37%.

As to `CCCNC(=O)C1(C)CCN(C(=O)c2ccc(F)cc2Cl)C1` (centres undefined), the activation was 0.56%.

For `CCc1ccc(CNC(=O)C2CCN(c3nnc(C)c4c(C)n(-c5ccc(C)cc5)nc34)CC2)cc1`, the activation is 26.2% (active).

As to `CC1(C(=O)NS(=O)(=O)c2ccccc2)CCN1C(=O)C/C=C/c1ccccc1` (centres undefined), the activation was -2.25%.

As for `Cc1ccc([C@H]2C[C@H](O)[C@@H](n3cc(COC(=O)c4ccccc4)nn3)CN2CC2CCCCC2)cc1`, the activation was 1.06%.

On to `Cc1ccc(-n2c(SCC(=O)Nc3ccc4c(c3)OCO4)nnc2-c2ccccn2)cc1`, for which the activation was 1.14%.

As to `CCN1C[C@@H]2[C@@H]3C(=O)N(Cc4ccccc4)C(=O)[C@@H]3[C@](Cc3ccccc3)(C(=O)OC)N2C1=NC1CCCCC1`, the activation was 13.2% (active).

In the case of `Cn1nnnc1SCC(=O)Nc1sccc1C(N)=O`, the activation was 0.49%.

As for `CN1CCN(c2ncc3c(n2)CC(c2ccccc2F)CC3=O)CC1` (centres undefined), the activation was -1.94%.
